# Data: PubChem BioAssay (NCATS)
# Records with an inconclusive call do not appear. A call without a number means that no potency is given here. Active and inactive are the calls of the source. Unless noted, the call rests on the fitted dose curve; in most records, active means well fitted curve in the direction sought with a large enough effect; inconclusive means small, poorly fitted or top-dose-only effect, or another doubt; inactive means no such curve, though single readings can be large; an effect the other way counts as inactive or inconclusive.
# Legend:
# [1] = molecular target: Transient receptor potential cation channel subfamily V member 1 (Homo sapiens) (UniProt Q8NER1); test: HTS Assay for Compounds that Act as Enhancers of the Vanilloid Receptor 1 (AID 488979)
# Procedure, shortened: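 TRPV1 cells loaded with Fluo-8 calcium dye; compound added and Ca2+ signal (ex 480/em 520 nm) followed 3 min, then capsaicin at EC20 added and read 2 more min to detect enhancement.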
# [2] = molecular target: Thyrotropin receptor (Homo sapiens) (UniProt P16473); test: qHTS Assay for Antagonists of the Thyroid Stimulating Hormone Receptor (AID 488980); further: series mostly up to about 58 µM
# Procedure, shortened: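 Readout is cAMP by HTRF competition between cellular cAMP and cAMP-d2 for a cryptate-labelled antibody. Antagonism was assessed in TSHR-transfected HEK293 cells stimulated with 4 nM TSH (EC80, final) in the presence of RO 20-1724.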
# [3] = molecular target: D(1A) dopamine receptor (Homo sapiens) (UniProt P21728); test: HTS Assay for Allosteric Agonists of the Human D1 Dopamine Receptor: Primary Screen for Agonists (AID 488981)
# Procedure, shortened: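 Tetracycline-induced HEK293 Trex D1 cells with forced coupling to calcium, loaded with no-wash calcium dye; kinetic fluorescence read 180 s after compound addition for agonism, then a further 180 s after an EC20 dopamine challenge for potentiation.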
# [4] = molecular target: D(1A) dopamine receptor (Homo sapiens) (UniProt P21728); test: HTS Assay for Allosteric Agonists of the Human D1 Dopamine Receptor: Primary Screen for Antagonists (AID 488983);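 further: calcium flux response to an EC80 dopamine challenge measured with no-wash dye; nearly all actives have a fitted effect of over 65% in size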
# Procedure, shortened: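 Tetracycline-induced HEK293 T-REx cells expressing force-coupled D1 were plated overnight at 30 C, dye-loaded for calcium, and read kinetically. Compounds were pinned in, then an EC80 dopamine challenge followed after 180 s to reveal antagonism.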
# [5] = Validation screen for small molecules that induce genotoxicity in human embryonic kidney (HEK293T) cells expressing luciferase-tagged ELG1 (AID 493106)
# Procedure, shortened: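 HEK293T cells expressing luciferase-tagged ELG1 were exposed to compound or DMSO vehicle for 16 hr at 37 °C, 5% CO2. Genotoxic stress raises ELG1 levels, so increased luciferase signal after ONE-Glo addition and 30 min at room temperature marks hits.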
# [6] = molecular target: ATPase family AAA domain-containing protein 5 (Homo sapiens) (UniProt Q96QE3); test: Validation screen for small molecules that inhibit ELG1-dependent DNA repair in human embryonic kidney (HEK293T) cells expressing luciferase-tagged ELG1 (AID 493107);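 further: cells co-treated with the DNA-damaging agent 5-fluorouridine alongside compound; series mostly up to about 46 µM; inhibitors lower the ELG1-luciferase luminescence signal; nearly all actives have a fitted effect of over 70% in size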
# Procedure, shortened: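 HEK293T cells expressing luciferase-tagged ELG1 were co-treated with 5-fluorouridine and compound or DMSO for 16 hr at 37 °C, 5% CO2. Luciferase activity was then read with ONE-Glo after 30 min at room temperature; suppressed signal indicates blocked ELG1 function.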
# [7] = molecular target: Thyrotropin-releasing hormone receptor (Homo sapiens) (UniProt P34981); test: qHTS for Small Molecule Agonists and Allosteric Enhancers of Human TRH Receptor: Validation Screen for Agonists (AID 493127;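 active means calcium activation more than 3 SD above the typical response in the agonist read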;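 further: intracellular calcium rise by fluo-8 fluorescence before TRH EC20 addition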); conditions: TRH receptor agonist cell assay; at 2 µM; stronger effect = higher value
# Procedure, shortened: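 TRHR-expressing cells were plated overnight in serum-containing medium, then loaded with fluo-8 calcium dye at room temperature for 30 min–1.5 h. After a 10 s baseline, compound was pin-transferred and calcium fluorescence (ex 480/em 530) read kinetically for agonist response.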
# [8] = Nrf2 qHTS screen for inhibitors: Validation (AID 493153; active means well fitted inhibition curve with a large enough effect in the main read-out, with a control signal flat, not every such curve was filed as active); conditions: viability change: measured here: cytotoxicity max response
# Procedure, shortened: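 A549 cells carrying an ARE-driven firefly luciferase reporter, in 5% FBS OPTI-MEM, were treated with compounds in concentration-response for 18-24 h at 37°C. Viability was read by CellTiter-Fluor fluorescence, then Nrf2 activity by luciferase luminescence.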
# [9] = qHTS for Inhibitors of Cell Surface uPA Generation: Validation Assay (AID 493164);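 further: RAW 264.7 macrophage cells exposed to compound for 18 h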
# Procedure, shortened: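 RAW 264.7, 4000 cells/well, o/n plating; cpd 7-pt 1:5 dilution 2.45 nM–38.3 uM final; 18 h, 37 C/5% CO2; ATP-Lite, 5 s luminescence exposure.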
# [10] = molecular target: Phosphoglycerate kinase, glycosomal (Trypanosoma brucei brucei) (UniProt P07378); test: qHTS Validation Assay to Find Inhibitors of Phosphoglycerate Kinase (AID 504547)
# Procedure, shortened: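 PGK activity was coupled to GAPDH (100nM final), which generates the unstable substrate 1,3-bisphosphoglycerate in-well. Reactions ran 60 minutes at room temperature in 100mM TEA pH 7.6, 5mM MgCl2, 0.01% Tween-20, then Kinase-Glo Plus luminescence was read.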
# [11] = molecular target: phosphoglycerate mutase (Leishmania major) (UniProt Q4Q090); test: qHTS Validation Assay to Find Inhibitors of Phosphoglycerate Mutase (AID 504548);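 further: end-point luminescence from Kinase-GloPlus after the PGAM reaction; series mostly up to about 58 µM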
# Procedure, shortened: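 Inhibition of L. major PGAM was assessed by Kinase-GloPlus luminescence following a 45-minute room-temperature reaction with enzyme at 1.25nM final.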
# [12] = qHTS for Inhibitors of ATXN expression: Validation (AID 588378); further: series mostly up to about 57 µM; nearly all actives have a fitted effect of over 75% in size
# Procedure, shortened: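 Compounds were pinned onto attached HEK293 cells carrying an ATXN2-firefly luciferase construct and incubated 24 hrs at 37 degrees C. Each well then received a fluorescent viability reagent followed by luciferase substrate for end-point luminescence.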
# [13] = molecular target: DNA dC->dU-editing enzyme APOBEC-3G (Homo sapiens) (UniProt Q9HC16); test: qHTS for inhibitors of Vif-A3G interactions: Validation (AID 588379)
# Procedure, shortened: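 HeLa cells stably expressing Vif and A3G-eYFP, 700 cells/well, incubated overnight at 37 deg C, then exposed to compound overnight at 37 deg C. Inhibition of Vif-mediated degradation read as increased yellow fluorescence (Ex 488/Em 500-530) by laser-scanning cytometry.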
# [14] = molecular target: Voltage-gated inwardly rectifying potassium channel KCNH2 (Homo sapiens) (UniProt Q12809); test: qHTS Assay for Small Molecule Inhibitors of the Human hERG Channel Activity (AID 588834);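 further: top concentration of the series differs between compounds; lower thallium flux fluorescence means stronger hERG block; nearly all actives have a fitted effect of over 50% in size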
# Procedure, shortened: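 hERG-BacMam U2OS, 2000 cells/well; 0.7X FluxOR loading 1 hr RT dark; cpd ~10 min 37 °C; stim buffer; FDSS fluorescence 2 min @ 1 s; AC50 Hill fit.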
# [15] = molecular target: Glutaminase kidney isoform, mitochondrial (Homo sapiens) (UniProt O94925); test: qHTS for Inhibitors of Glutaminase (GLS): LOPAC Validation (AID 624146); further: potency means the concentration at half of the fitted maximal effect; nearly all actives have a fitted effect of over 60% in size
# Procedure, shortened: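 hKGA in 45 mM KH2PO4 pH 8.2, 0.02% Tween-20 with pin-transferred compounds; 1 mM L-glutamine (stock) plus glutamate oxidase/HRP/Amplex Red coupling added. Fluorescence read initially and after 30 min at RT.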
# [16] = qHTS of Trypanosoma Brucei Inhibitors: LOPAC Validation (AID 624147)
# Procedure, shortened: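 ADP (130 uM final) triggers the TbPYK reaction after compound addition; incubation is 45 min at room temperature. Kinase-Glo Plus is then added and luminescence imaged. Normalized data are fitted to concentration-effect curves.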
# [17] = molecular target: Glucagon-like peptide 1 receptor (Homo sapiens) (UniProt P43220); test: qHTS of GLP-1 Receptor Agonists: LOPAC Validation (AID 624148);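 further: higher luminescence signal means agonism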
# Procedure, shortened: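 HEK293 cells stably co-expressing GLP-1R and a cAMP-responsive luciferase reporter, plated 12 hours before compound, then incubated 4-6 hr at 37 deg C. Luminescence read 12 min after detection reagent.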
# [18] = qHTS of Nrf2 Activators: LOPAC Validation (AID 624149)
# Procedure, shortened: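 AREc32 cells carrying an ARE-driven firefly luciferase were grown overnight in OPTI-MEM with 5% FBS, then exposed to compounds for 24 hr at 37 deg C. Luciferase signal was read after 30 min with Steady-Glo at RT.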
# [19] = HTS Assay for Allosteric Antagonists of the Human D2 Dopamine Receptor: Hit Validation in HTRF (AID 624455);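 further: stable D1 dopamine receptor cell line scored for blocking the D1 response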
# Procedure, shortened: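 Hits were examined in an HTRF assay using cells stably expressing the D1 dopamine receptor, scoring inhibition of the D1-mediated response. The preceding primary screen tracked calcium flux after an EC80 dopamine addition in force-coupled, inducible Hek293 Trex D2 cells.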
# [20] = molecular target: Arylsulfatase A (Homo sapiens) (UniProt P15289); test: qHTS screen for enhancers of Arylsulfatase A (ASA1): LOPAC Validation Assay (AID 720538)
# Procedure, shortened: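 MLD patient fibroblasts (SV40, ASA-I179S), 1536-well; adhere 6 hrs; cpd 48h, 37 degree C, 5% CO2; pNCS 0.5mM final in lysis buffer, 14h RT; stop 1N NaOH final; fluor. Ex525/Em598.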
# D(1A) dopamine receptor (Homo sapiens), sequence (P21728 whole entry, looked up): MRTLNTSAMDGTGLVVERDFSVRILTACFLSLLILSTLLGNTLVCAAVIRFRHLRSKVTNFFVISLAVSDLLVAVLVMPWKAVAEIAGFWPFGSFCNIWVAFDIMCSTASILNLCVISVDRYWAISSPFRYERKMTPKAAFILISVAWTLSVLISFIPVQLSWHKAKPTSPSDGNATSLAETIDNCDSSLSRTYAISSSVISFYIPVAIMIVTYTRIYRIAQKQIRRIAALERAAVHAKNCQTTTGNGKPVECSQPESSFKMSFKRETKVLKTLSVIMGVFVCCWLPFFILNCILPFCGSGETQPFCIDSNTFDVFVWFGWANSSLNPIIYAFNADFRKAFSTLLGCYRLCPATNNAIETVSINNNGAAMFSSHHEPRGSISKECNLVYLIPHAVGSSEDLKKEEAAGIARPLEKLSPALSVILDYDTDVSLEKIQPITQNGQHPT
# Voltage-gated inwardly rectifying potassium channel KCNH2 (Homo sapiens), sequence (Q12809 whole entry, looked up): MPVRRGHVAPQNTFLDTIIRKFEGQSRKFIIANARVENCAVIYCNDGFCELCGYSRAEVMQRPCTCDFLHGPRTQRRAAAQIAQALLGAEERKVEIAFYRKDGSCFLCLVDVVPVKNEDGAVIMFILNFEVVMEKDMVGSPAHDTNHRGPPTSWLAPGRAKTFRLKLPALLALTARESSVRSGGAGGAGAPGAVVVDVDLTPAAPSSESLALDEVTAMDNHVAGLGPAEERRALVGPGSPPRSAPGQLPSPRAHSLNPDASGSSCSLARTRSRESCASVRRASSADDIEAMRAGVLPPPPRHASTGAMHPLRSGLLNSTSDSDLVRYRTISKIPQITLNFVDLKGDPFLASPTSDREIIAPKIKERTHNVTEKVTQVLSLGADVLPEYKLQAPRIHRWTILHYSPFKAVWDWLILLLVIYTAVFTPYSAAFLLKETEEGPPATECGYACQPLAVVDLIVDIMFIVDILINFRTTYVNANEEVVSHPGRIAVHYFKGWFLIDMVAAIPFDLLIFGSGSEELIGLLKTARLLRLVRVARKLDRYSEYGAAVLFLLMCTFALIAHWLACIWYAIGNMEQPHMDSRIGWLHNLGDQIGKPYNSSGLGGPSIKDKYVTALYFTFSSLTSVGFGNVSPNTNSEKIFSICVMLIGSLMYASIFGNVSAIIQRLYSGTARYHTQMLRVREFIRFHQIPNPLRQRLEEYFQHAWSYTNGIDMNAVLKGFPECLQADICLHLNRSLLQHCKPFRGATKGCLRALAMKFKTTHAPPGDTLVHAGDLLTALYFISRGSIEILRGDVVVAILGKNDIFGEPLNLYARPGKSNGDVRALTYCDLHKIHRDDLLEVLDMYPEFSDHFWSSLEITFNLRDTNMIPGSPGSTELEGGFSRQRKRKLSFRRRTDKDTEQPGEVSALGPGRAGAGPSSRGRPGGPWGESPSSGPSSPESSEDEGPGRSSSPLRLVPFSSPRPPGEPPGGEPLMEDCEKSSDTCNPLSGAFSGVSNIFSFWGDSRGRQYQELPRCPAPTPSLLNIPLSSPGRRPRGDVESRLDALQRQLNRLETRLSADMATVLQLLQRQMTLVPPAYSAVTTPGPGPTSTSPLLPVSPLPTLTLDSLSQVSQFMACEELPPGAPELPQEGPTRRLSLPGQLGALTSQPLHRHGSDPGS
# Phosphoglycerate kinase, glycosomal (Trypanosoma brucei brucei), sequence (P07378 whole entry, looked up): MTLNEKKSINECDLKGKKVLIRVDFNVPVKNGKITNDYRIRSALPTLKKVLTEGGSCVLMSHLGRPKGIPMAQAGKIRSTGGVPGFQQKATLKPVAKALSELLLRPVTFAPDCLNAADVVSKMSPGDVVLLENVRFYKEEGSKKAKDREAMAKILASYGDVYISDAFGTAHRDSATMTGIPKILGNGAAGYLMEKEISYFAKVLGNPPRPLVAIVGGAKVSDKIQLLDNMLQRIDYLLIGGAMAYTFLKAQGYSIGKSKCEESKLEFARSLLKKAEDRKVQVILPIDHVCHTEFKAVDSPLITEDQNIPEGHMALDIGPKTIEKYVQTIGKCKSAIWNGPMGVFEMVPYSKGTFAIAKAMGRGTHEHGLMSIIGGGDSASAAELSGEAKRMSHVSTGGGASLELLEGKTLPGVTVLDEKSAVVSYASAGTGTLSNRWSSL
# Thyrotropin receptor (Homo sapiens), sequence (P16473 whole entry, looked up): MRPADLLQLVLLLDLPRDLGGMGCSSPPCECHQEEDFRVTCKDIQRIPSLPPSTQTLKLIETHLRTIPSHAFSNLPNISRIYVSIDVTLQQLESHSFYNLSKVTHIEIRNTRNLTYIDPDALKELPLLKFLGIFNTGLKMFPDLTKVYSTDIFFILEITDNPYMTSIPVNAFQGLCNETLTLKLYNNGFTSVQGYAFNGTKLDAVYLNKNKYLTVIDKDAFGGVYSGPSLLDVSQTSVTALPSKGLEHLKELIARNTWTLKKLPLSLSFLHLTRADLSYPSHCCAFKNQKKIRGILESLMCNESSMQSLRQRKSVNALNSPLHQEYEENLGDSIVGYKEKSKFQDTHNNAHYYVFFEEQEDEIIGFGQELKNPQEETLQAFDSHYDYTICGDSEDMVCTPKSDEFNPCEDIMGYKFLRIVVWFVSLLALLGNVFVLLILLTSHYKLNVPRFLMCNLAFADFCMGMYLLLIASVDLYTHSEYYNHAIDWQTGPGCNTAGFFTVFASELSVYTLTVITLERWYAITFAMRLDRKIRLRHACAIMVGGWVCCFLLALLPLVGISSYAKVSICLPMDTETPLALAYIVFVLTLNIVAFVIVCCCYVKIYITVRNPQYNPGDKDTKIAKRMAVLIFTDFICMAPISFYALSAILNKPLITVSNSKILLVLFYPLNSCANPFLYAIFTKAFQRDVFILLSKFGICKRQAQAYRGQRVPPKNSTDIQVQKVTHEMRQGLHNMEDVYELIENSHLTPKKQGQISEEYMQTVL
# Glutaminase kidney isoform, mitochondrial (Homo sapiens), sequence (O94925 whole entry, looked up, canonical isoform): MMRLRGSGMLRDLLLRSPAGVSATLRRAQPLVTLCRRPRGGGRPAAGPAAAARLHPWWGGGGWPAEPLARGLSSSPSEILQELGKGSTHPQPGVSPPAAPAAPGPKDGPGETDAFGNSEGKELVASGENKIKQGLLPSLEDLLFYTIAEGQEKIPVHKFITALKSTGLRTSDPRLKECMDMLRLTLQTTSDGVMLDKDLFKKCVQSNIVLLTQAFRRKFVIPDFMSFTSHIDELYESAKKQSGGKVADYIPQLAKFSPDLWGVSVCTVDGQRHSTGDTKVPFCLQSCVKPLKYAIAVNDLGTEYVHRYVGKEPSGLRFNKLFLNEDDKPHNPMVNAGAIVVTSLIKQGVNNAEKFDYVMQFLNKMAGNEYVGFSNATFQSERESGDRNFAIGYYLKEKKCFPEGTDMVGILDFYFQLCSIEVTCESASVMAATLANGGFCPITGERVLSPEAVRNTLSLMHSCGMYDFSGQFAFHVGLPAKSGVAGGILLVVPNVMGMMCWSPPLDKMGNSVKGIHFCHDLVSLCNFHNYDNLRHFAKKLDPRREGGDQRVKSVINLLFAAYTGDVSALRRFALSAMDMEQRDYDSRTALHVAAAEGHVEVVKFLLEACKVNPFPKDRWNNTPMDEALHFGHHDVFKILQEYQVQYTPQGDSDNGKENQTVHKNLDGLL
# Transient receptor potential cation channel subfamily V member 1 (Homo sapiens), sequence (Q8NER1 whole entry, looked up): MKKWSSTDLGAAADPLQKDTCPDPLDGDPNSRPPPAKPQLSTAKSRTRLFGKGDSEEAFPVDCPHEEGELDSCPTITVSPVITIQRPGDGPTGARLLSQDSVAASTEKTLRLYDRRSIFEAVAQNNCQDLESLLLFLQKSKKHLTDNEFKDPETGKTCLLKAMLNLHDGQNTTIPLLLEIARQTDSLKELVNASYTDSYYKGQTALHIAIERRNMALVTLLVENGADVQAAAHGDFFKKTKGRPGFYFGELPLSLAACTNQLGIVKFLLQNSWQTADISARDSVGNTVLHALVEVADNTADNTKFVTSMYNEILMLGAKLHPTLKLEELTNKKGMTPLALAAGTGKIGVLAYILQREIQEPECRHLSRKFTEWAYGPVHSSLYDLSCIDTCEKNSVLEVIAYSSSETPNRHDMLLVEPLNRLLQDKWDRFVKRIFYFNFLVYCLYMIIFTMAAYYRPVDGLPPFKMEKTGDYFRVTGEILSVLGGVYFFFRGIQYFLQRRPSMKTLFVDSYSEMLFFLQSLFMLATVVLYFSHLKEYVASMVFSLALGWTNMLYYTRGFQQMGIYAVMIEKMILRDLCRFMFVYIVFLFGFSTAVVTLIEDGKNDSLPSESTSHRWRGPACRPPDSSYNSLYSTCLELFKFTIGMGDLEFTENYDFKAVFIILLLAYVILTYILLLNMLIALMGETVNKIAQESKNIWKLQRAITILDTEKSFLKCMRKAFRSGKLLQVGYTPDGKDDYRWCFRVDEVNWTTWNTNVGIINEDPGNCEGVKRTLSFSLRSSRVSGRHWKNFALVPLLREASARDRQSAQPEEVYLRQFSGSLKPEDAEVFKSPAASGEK
# Arylsulfatase A (Homo sapiens), sequence (P15289 whole entry, looked up): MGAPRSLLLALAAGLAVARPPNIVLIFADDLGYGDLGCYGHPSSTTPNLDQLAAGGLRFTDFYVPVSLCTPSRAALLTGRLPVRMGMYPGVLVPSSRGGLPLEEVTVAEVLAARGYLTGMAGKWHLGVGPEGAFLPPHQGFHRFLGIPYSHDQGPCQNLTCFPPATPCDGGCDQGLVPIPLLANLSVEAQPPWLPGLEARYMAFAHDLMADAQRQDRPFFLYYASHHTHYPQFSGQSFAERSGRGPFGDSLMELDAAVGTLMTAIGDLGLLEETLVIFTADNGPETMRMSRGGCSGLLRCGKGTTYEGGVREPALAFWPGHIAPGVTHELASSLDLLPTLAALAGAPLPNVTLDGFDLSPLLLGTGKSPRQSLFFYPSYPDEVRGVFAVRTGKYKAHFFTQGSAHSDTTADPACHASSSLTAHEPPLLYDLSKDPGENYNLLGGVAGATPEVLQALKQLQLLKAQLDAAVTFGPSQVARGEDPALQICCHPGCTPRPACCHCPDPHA
compound,measurement,setting,value
N#C/C(=C\c1ccc(O)c(O)c1)C(=O)Nc1ccccc1,outcome,[1],inactive
same,outcome,[2],inactive
same,outcome,[3],inactive
same,outcome,[4],inactive
same,Potency,[5],inactive
same,Potency,[6],inactive
same,activation,[7],5.88% (inactive)
same,outcome,[8],inactive
same,viability change,[8],-12%
same,outcome,[9],inactive
same,Potency,[10],inactive
same,outcome,[11],inactive
same,Potency,[12],inactive
same,Potency,[13],inactive
same,Potency,[14],inactive
same,Potency,[15],631 nM (active)
same,outcome,[16],inactive
same,outcome,[17],inactive
same,outcome,[18],inactive
same,outcome,[19],inactive
same,Potency,[20],inactive
